Assay results as given in PubChem BioAssay AID686978 (National Center for Advancing Translational Sciences (NCATS), 2013).
Out of some 420,000 compounds screened, about 64,000 (15%) were called active. About 27% were inconclusive and are not listed. A selection follows. Values without a mark were called inactive. Calls follow the shape of the dose curve; as a rule, active = well fitted inhibition curve with a large enough effect; inconclusive = small, poorly fitted or top-dose-only effect; inactive = flat fitted curve, though single readings scatter.

Assay: qHTS for Inhibitors of human tyrosyl-DNA phosphodiesterase 1 (TDP1): qHTS in cells in absence of CPT; also: nearly all actives have a fitted effect of over 55% in size
Conditions: DT40 Tdp1-/- hTDP1 cells, no CPT, ATP luminescence, 48 h; activity change, negative = growth inhibition: at 46.2 µM (top of the series)
How it was run: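 Growth kinetics read by CellTiter-Glo luminescence after ≥48 hr at 37 °C. Cells: DT40 Tdp1-/- stably carrying human TDP1, 400 per well, compound exposure in the absence of CPT (DMSO vehicle).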
% is scaled to controls: 0 for no effect and ±100 for the full control effect; potency is read from the fitted curve at half-maximal effect.

Structure (SMILES)	activity change, negative = growth inhibition	Potency
O=C(NCc1ccco1)C1CCCN(S(=O)(=O)c2cnc[nH]2)C1 (centres undefined)	10.5%	
Cc1cc(C(=O)O)c(S(C)(=O)=O)s1	0.116%	
C=CCn1c(C)cc(C2=NNC(=NCC)SC2)c1C		20.6 µM (active)
COc1ccc(N2CC(NS(=O)(=O)c3ccc4ccccc4c3)CC2=O)cc1 (centres undefined)		23.1 µM (active)
O=C(CCc1ccccc1)Nc1ccnn1C1CCN(Cc2ccc(OCCO)cc2)CC1	18.5%	
CC1=Nn2c(nnc2-c2ccccc2)SC1	-23.9%	
Nc1cc(=O)nc(SCc2ccccc2)n1Cc1ccco1	-21.7%	
COc1ccccc1CNC(=O)C1CCN(c2nc3ccccc3o2)CC1	-11%	
COC(=O)[C@H](C(C)C)n1c(C)c(C(C)=O)c(C(C)=O)c1C	-4.99%	
CN(Cc1nc(-c2cnccn2)no1)Cc1n[nH]c2c1CCCCC2	0.716%	
COc1ccc(NC(=O)c2ccccc2CC[N+](=O)[O-])cc1	1.08%	
O=C(CSc1nnnn1C1CCCC1)Nc1ccc2c(c1)OCCO2	0.417%	
CC(C)CCOc1ccc(C(=O)C[N+]2(C)CCOCC2)cc1		18.4 µM (active)
Nc1ccccc1-c1nc2ccncc2[nH]1	5.85%	
N#Cc1c(N)sc2c1CCN(C(=O)OCc1ccccc1)C2	-24.9%	
COCCn1c(SCC(=O)Nc2cc(OC)ccc2OC)nc2c(c1=O)SC(C)C2 (centres undefined)		13 µM (active)
CCOC(=O)c1oc2c(CN3CCN(C)CC3)c(O)ccc2c(=O)c1-c1ccc(Br)cc1		inactive
O=C(COc1ccccc1)OCc1cc(=O)n2nc(-c3cccs3)sc2n1	-13.5%	
COC(=O)c1ccc(COC(=O)c2c(C)nn(Cc3ccccc3Cl)c2Cl)o1	-4.36%	
O=C(Nc1nc(-c2cccnc2)cs1)c1ccccc1F	3.03%	
CCOc1ccccc1NC(=O)C1CCC(CNc2c(N3CCOCC3)c(=O)c2=O)CC1 (centres undefined)	-11.8%	
Cc1cccc(C)c1NC(=S)N1CCCCCC1	-7.49%	
Cc1nc2ccccc2n1CC(=O)N/N=C/c1cccnc1	21.9%	
CCC(=O)N1CCc2cc(S(=O)(=O)NCCC(=O)Nc3cccc(C)c3C)ccc21	-27.6%	
C=CC(C1=CC(=O)C=CC1=O)c1ccc(O)cc1 (centres undefined)		1.84 µM (active)
COc1ccc2oc(N)nc2c1	-16.7%	
O=C(C[C@H]1CC[C@H]2[C@@H](COC[C@H](O)CN2C(=O)c2ccccn2)O1)N1CCN(c2ccccc2)CC1	-3.18%	

Structure (SMILES)	activity change, negative = growth inhibition	Potency
COc1ccc(S(=O)(=O)N2CCC(C(=O)N3CCc4ccccc4C3)CC2)cc1OC		29.1 µM (active)
CC(C)N(C)C(=O)CCc1nnc(CCc2c[nH]c3ccccc23)o1	-6.57%	
COc1ccccc1CNC(=O)COC(=O)c1cccs1	-1.27%	
CSCCC(NS(=O)(=O)c1ccc(C)cc1)C(=O)NCCc1c[nH]c2ccccc12 (centres undefined)	-29.1%	
COc1ccccc1Cn1c(=S)[nH]c2cc(C(=O)N3CCN(C)CC3)ccc2c1=O		inactive
CCOc1ccccc1NS(=O)(=O)c1c[nH]c(C(=O)OC)c1	-29.1%	
CC(C)(C)OC(=O)C[C@H]1C/C=C\C[C@@H](CC(=O)N[C@H](CO)Cc2ccccc2)C(=O)NC[C@@H](c2ccccc2)OC1=O		18.4 µM (active)
COc1ccccc1-c1cc2nc(C)c(CCC(=O)NC3CCCCC3)c(C)n2n1	-19.4%	
Cc1nn(C)cc1C(=O)NNC(=S)Nc1ccc(Cl)cc1	-3.84%	
CCNC(=S)N1CCN(CCN=CC2=C(O)CC(C)(C)CC2=O)CC1	0.937%	
O=S1(=O)CC(N2CCN(Cc3ccccc3F)CC2)CN1Cc1cn(Cc2cccc(C(F)(F)F)c2)nn1 (centres undefined)		16.4 µM (active)
Nc1ncnc(Nc2cccc(Cl)c2Cl)n1	24.3%	
O=C1NC2(CCCCCC2)C(=O)N1CCS(=O)(=O)Oc1ccccc1	-21.8%	
CCc1ccccc1NC(=O)c1cnn(-c2ccc(F)cc2)c1C1CCNCC1	-18.4%	
COCC(=O)Nc1cc(C(=O)N2CCCC(c3ccccc3)CC2)c2c(c1)nc(-c1ccncc1)n2C (centres undefined)	-24.5%	
NC(Cc1ccccc1)c1csc(Nc2cc(Oc3ccccc3)ncn2)n1 (centres undefined)		16.4 µM (active)
COCC(C)NC(=O)COc1nncc2ccccc12 (centres undefined)	-1.48%	
Cc1ccc(Cl)cc1NC(=O)NC1COc2ccccc2C1 (centres undefined)	3.25%	
Cc1cc(C)nc(N/N=C/c2ccncc2)n1	1.16%	
OC[C@@H]1CN(Cc2cccs2)C[C@H](n2cnc3c(Nc4ccccc4)ncnc32)O1	-25.5%	
Cc1nc2c(ncn2-c2ccccc2)c(=O)n1NC(=O)CN1CCCC1	3.93%	
CCc1ccc(NC(=O)NC(C)c2ccc3c(c2)OCO3)cc1 (centres undefined)	-4.68%	
COc1ccccc1Nc1nc(N)nc(CSC(=S)N2CCOCC2)n1	-14.6%	
CCc1ccc(CN(C)C(=O)CCc2nnc(-c3ccc(-c4ccccc4)cc3)o2)nc1		11.6 µM (active)
CCn1c2ccccc2c2cc(NC(=O)CNC)ccc21	-23.9%	
CCOc1ccc2nc(NC(=O)c3cc([N+](=O)[O-])ccc3N3CCOCC3)sc2c1		18.4 µM (active)
CCSc1nc2sc3c(c2c(=O)[nH]1)CC(C)(C)OC3	-19.9%	
